# According to paper PMC7862700, “An all-to-all approach to the identification of sequence-specific readers for epigenetic DNA modifications on cytosine”:
# What was measured:
# Test in all cases: DAPPL (digital affinity profiling via proximity ligation, sequencing); 10 mM Tris-HCl pH 7.5, 50 mM NaCl, 1 mM DTT, 4% glycerol, room temperature, 30 min; GST-TFs on glutathione beads, 16-mer random dsDNA library, 0.1% formaldehyde crosslink after washing; high values mean tight binding
# Conditions in all cases: protein: recombinant; tags: N-terminal GST; dsDNA, one strand shown
# [1] = target: T1, FLI1 (Homo sapiens, UniProt Q01543 1-452)
# T1 sequence: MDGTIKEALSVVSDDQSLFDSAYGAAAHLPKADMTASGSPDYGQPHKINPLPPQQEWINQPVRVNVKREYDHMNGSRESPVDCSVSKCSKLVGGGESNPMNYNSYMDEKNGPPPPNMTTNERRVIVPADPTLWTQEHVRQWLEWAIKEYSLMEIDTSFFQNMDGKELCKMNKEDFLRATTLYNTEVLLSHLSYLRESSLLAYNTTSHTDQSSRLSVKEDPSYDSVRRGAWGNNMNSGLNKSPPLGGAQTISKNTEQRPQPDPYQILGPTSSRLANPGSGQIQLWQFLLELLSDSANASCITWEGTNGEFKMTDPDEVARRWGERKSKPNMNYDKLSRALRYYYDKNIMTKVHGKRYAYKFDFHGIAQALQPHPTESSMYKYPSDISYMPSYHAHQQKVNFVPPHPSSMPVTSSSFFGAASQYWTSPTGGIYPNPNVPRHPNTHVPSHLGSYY
# Outline: (§1)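 Human transcription factors were made in yeast as GST fusions, captured on glutathione beads and barcoded with DNA. With a tag-only sample included, the pool was incubated with 200 nmole of a random double-stranded 16-mer DNA library in Tris/NaCl/DTT/glycerol buffer at room temperature for 30 min, then crosslinked with 0.1% formaldehyde after washing, ligated by proximity, amplified and sequenced. For binding signal, each hexamer's read frequency for a factor is divided by its frequency for the tag-only sample.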
# [2] = target: T2, ELK1 (Homo sapiens, UniProt P19419 1-428)
# T2 sequence: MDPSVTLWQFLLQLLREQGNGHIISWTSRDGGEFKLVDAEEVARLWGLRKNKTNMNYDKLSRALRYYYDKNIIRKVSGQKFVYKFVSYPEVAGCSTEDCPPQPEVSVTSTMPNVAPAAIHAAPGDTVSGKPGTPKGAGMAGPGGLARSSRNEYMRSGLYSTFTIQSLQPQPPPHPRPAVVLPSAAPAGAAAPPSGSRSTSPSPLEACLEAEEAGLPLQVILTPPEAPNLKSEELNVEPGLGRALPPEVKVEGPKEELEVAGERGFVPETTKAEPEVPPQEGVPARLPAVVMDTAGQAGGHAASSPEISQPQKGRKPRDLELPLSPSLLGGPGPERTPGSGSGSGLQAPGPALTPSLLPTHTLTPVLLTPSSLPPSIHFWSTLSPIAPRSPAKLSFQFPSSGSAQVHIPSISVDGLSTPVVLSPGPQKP
# Outline: as §1
# [3] = target: T3, GABPA (Homo sapiens, UniProt Q06546 1-454)
# T3 sequence: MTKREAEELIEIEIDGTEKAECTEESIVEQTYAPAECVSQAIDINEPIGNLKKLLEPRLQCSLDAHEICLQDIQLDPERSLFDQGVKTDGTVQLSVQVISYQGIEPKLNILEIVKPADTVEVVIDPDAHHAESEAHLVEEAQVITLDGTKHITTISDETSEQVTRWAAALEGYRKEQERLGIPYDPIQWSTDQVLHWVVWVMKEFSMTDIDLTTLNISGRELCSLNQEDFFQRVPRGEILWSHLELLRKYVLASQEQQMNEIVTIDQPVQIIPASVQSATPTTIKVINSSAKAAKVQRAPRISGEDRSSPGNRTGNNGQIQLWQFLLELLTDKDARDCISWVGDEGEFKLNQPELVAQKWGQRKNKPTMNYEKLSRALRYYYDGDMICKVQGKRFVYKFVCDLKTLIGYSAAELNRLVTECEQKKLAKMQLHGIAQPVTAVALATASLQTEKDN
# Outline: as §1
# [4] = target: T4, ERG (Homo sapiens, UniProt P11308 1-479)
# T4 sequence: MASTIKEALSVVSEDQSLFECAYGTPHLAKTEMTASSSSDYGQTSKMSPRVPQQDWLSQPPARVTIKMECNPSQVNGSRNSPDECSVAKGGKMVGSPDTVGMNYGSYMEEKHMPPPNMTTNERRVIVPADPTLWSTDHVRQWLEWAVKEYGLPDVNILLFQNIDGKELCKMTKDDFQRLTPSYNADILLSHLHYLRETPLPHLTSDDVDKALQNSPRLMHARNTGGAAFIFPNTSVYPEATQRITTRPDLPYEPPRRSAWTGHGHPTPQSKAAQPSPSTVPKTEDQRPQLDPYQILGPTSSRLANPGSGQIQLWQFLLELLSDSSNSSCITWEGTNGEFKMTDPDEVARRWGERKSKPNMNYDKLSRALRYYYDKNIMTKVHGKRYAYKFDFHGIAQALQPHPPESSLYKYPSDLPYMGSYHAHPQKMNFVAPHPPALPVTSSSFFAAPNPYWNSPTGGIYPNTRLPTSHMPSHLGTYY
# Outline: as §1
# [5] = target: ELF1 (Homo sapiens, UniProt P32519 1-619)
# ELF1, sequence (P32519 whole entry): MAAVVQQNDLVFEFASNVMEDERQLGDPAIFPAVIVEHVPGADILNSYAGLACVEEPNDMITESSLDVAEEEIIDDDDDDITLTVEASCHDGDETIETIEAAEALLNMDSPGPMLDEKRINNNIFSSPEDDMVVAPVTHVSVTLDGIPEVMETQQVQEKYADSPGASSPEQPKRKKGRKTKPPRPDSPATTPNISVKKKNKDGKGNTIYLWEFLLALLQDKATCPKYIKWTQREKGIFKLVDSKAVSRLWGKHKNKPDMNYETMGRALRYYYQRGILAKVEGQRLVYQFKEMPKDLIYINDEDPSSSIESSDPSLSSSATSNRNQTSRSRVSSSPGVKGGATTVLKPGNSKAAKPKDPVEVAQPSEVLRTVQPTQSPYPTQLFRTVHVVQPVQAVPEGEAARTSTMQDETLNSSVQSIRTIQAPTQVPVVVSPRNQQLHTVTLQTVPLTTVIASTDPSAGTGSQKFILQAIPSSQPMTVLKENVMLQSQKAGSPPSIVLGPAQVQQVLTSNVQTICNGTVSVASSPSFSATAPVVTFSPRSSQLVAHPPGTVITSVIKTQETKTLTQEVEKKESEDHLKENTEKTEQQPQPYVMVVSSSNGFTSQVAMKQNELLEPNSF
# Outline: as §1
# [6] = target: T5, EHF (Homo sapiens, UniProt Q9NZC4 1-300)
# T5 sequence: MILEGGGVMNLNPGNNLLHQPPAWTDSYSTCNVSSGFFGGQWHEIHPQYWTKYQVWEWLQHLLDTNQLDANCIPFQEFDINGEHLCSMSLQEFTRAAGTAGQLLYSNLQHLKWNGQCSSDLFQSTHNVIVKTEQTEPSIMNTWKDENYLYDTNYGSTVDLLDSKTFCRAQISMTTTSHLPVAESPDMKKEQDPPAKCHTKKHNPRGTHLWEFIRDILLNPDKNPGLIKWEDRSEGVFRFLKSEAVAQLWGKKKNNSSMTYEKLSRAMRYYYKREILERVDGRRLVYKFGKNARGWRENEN
# Outline: as §1
# [7] = target: SPI1 (Homo sapiens, UniProt P17947 1-270)
# Outline: as §1
# [8] = target: SPIB (Homo sapiens, UniProt Q01892 1-262)
# SPIB, sequence (Q01892 whole entry): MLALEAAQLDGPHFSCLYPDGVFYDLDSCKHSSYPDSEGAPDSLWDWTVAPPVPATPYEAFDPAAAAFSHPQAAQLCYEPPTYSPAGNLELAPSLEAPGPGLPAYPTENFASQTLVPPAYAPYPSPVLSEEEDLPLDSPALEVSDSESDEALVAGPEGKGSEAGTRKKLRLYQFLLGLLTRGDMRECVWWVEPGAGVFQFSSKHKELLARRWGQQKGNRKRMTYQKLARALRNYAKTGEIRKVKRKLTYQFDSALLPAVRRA
# Outline: as §1
# [9] = target: T6, ELK3 (Homo sapiens, UniProt P41970 1-407)
# T6 sequence: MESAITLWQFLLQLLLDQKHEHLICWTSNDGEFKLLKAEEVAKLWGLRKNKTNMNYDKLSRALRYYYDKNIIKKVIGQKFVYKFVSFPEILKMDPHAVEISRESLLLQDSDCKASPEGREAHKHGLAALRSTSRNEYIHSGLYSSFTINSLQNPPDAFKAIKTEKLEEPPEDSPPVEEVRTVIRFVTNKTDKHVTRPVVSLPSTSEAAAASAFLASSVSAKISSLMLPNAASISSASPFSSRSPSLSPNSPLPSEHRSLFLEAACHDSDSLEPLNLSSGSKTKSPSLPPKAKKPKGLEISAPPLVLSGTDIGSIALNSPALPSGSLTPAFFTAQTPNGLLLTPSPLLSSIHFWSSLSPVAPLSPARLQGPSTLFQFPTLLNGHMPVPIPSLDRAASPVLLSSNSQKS
# Outline: as §1
sequence,measurement,setting,value
TTTTGT,binding signal,[1],"1.35 fold enrichment (6-mer frequency, TF over GST control)"
same,binding signal,[2],"1.18 fold enrichment (6-mer frequency, TF over GST control)"
same,binding signal,[3],"1.36 fold enrichment (6-mer frequency, TF over GST control)"
same,binding signal,[4],"1.39 fold enrichment (6-mer frequency, TF over GST control)"
same,binding signal,[5],"1.33 fold enrichment (6-mer frequency, TF over GST control)"
same,binding signal,[6],"1.33 fold enrichment (6-mer frequency, TF over GST control)"
same,binding signal,[7],"1.43 fold enrichment (6-mer frequency, TF over GST control)"
same,binding signal,[8],"1.37 fold enrichment (6-mer frequency, TF over GST control)"
same,binding signal,[9],"1.27 fold enrichment (6-mer frequency, TF over GST control)"
